Data: PubChem BioAssay (EPA / NIEHS)
“And” between values parts separate entries of the source, which are not always exact repeats. Equal entries are not always repeated. Records with an inconclusive call do not appear. Where a structure was tested more than once in an assay, its records may differ in their call. The source made the active and inactive calls. How the source made its calls, unless noted: active means hit-call score of the fitted dose curve at least 0.9, where 1 is the maximum; inconclusive means response in the unintended direction; inactive means score below 0.9.

Tests used:
[1] = molecular target: PGR (gene 5241) (UniProt P06401); assay: NVS_NR_hPR: NovaScreen (NVS) Nuclear Receptor Binding Assay for human Progestron Receptor (PR) (AID 2283360);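 further: active means loss of bound radioligand signal versus DMSO baseline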
Outline: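 T47D-derived receptor preparation, cell-free, with tritiated or iodinated radioligand displacement measured by scintillation 18 h post-dosing. Single 25 uM duplicate screen, then concentration series; signal loss relative to DMSO.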

[2] = molecular target: guinea pig Sigma Receptor, Non-selective Binding, SIGMAR1 (gene 100135589) (UniProt Q60492); assay: NVS_OR_gSIGMA_NonSelective: NovaScreen (NVS) Nuclear Receptor Binding Assay for guinea pig Sigma Receptor, Non-selective Binding (AID 2283367)
Outline: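 Test chemicals were screened in duplicate at 25 uM, then in concentration series if active, against radioligand binding to guinea pig brain membranes; filtration and scintillation counting at 1 h measured remaining bound ligand.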

[3] = molecular target: Peroxisome proliferator-activated receptor gamma (Homo sapiens) (UniProt P37231); assay: NVS_NR_hPPARg: NovaScreen (NVS) Nuclear Receptor Binding Assay for human Peroxisome Proliferator-activated Receptor gamma (PPARg) (AID 2283370)
Chain of Peroxisome proliferator-activated receptor gamma (Homo sapiens) (P37231 whole entry, looked up): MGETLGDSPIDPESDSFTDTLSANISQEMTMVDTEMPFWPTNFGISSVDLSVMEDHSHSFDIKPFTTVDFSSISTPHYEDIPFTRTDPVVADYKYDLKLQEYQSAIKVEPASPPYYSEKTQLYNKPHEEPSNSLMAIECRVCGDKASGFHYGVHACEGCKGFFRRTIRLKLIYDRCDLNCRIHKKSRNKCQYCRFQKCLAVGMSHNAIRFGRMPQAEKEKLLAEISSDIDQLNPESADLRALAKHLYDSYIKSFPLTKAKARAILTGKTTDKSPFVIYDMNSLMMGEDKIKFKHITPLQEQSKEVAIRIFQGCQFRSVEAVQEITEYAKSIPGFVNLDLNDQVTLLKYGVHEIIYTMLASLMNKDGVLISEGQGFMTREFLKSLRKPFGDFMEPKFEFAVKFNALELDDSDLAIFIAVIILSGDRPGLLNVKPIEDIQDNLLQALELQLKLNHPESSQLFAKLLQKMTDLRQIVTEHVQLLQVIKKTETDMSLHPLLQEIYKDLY
Outline: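 Cell-free fluorescence polarization binding to human PPARg protein, read 2 h after dosing. Primary screen in duplicate at 25 uM, actives followed in concentration series; loss of signal relative to DMSO scored.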

[4] = molecular target: mouse Estrogen Receptor alpha (Era), Esr1 (gene 13982) (UniProt P19785); assay: NVS_NR_mERa: NovaScreen (NVS) Nuclear Receptor Binding Assay for mouse Estrogen Receptor alpha (Era) (AID 2283378);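 further: hit means loss of bound radioligand signal relative to DMSO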
Chain of mouse Estrogen Receptor alpha (Era), Esr1 (gene 13982) (P19785 whole entry, looked up): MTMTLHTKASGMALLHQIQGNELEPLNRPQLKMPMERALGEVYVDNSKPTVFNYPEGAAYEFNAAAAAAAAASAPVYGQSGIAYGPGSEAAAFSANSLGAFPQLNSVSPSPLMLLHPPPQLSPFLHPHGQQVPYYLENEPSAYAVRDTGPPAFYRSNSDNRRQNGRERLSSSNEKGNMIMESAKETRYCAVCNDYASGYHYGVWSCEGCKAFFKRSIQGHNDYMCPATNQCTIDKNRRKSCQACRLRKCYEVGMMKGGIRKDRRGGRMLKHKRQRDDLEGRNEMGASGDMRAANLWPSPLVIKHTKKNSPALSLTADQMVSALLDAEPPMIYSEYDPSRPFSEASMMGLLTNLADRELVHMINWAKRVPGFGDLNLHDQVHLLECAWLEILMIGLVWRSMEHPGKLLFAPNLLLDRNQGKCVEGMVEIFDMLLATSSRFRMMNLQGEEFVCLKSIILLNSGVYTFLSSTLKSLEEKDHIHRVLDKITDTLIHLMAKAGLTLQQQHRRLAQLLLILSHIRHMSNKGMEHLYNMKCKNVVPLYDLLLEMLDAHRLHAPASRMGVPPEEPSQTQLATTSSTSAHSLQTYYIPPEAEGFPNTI
Outline: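 Cell-free radioligand competitive displacement binding, read by filter-based scintillation counting 18 h after dosing. Primary screen run in duplicate at 25 uM, actives retested in concentration series; loss of signal versus DMSO.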

[5] = molecular target: Estrogen receptor beta (Homo sapiens) (UniProt Q92731); assay: OT_ER_ERbERb_1440: Odyssey Thera (OT) 24-hour HEK293T Protein-Complementation Assay for Estrogen Receptor-beta/-beta Homodimer (AID 2283380);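 further: fluorescence gain from ER beta LBD homodimer complementation read by laser scanning cytometry; scored as signal increase over DMSO baseline for both agonists and antagonists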
Outline: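 HEK293T cells stably expressing human ER-beta LBD (aa 310-547) PCA homodimer pair, dosed 24 h; formaldehyde-fixed, Draq5-stained. Readout: increase in nuclear (agonist) or nuclear plus cytoplasmic (antagonist) fluorescence intensity versus DMSO, gain-of-signal fitting.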

[6] = molecular target: Estrogen receptor (Homo sapiens) (UniProt P03372); assay: OT_ERa_GFPERaERE_0480: Odyssey Thera (OT) 8-hour HeLa Transcription Induction Assay for Estrogen Receptor (AID 2283381; active means hit-call score of the fitted dose curve at least 0.9, where 1 is the maximum; inactive means score below 0.9)
Chain of Estrogen receptor (Homo sapiens) (P03372 whole entry, looked up): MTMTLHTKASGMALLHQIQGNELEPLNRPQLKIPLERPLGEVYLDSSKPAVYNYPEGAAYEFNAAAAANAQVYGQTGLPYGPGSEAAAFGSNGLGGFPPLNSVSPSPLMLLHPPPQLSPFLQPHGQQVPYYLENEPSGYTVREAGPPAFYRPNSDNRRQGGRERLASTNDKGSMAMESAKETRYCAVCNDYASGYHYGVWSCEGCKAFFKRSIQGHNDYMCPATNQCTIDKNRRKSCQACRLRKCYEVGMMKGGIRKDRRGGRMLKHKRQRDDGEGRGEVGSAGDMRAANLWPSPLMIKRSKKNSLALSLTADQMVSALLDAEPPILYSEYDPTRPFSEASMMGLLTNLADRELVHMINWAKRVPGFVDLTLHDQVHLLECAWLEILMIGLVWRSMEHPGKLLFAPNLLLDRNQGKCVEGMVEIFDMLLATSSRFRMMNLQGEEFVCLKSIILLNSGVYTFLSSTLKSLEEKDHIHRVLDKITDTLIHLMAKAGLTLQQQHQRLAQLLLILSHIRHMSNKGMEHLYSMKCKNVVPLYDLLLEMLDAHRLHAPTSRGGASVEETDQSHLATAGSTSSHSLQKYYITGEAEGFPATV
Outline: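 Fluorescence microscopy with high-content image analysis measures ERE-driven GFP induction in HeLa cells at 8 h post-dose. Increases fitted against DMSO baseline.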

[7] = molecular target: Glucocorticoid receptor (Homo sapiens) (UniProt P04150); assay: NVS_NR_hGR: NovaScreen (NVS) Nuclear Receptor Binding Assay for human Glucocorticoid Receptor (GR) (AID 2283363);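 on AC50: activity is loss of specific radioligand binding signal relative to DMSO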
Chain of Glucocorticoid receptor (Homo sapiens) (P04150 whole entry, looked up): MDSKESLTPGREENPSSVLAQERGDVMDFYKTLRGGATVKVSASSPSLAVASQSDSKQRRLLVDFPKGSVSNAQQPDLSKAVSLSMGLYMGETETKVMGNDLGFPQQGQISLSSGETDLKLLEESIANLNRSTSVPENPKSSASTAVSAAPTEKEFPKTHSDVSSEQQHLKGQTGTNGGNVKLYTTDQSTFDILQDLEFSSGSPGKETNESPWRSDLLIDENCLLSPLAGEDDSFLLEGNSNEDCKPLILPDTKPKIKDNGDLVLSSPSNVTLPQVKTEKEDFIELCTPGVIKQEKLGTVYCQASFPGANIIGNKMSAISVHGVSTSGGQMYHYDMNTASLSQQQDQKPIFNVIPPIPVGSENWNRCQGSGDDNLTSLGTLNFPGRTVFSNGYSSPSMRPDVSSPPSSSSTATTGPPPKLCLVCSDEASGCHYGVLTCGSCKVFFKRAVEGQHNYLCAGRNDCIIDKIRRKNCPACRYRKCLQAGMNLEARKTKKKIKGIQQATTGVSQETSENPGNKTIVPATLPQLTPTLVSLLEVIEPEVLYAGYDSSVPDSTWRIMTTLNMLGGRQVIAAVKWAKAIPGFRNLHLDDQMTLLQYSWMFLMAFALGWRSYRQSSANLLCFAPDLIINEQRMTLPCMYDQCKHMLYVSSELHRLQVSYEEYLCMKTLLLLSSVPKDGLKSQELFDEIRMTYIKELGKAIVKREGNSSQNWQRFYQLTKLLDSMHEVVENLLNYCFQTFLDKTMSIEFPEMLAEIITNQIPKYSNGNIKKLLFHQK
Outline: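 Single-readout cell-free binding: radioligand plus extracted receptor, 16-hour dosing, filter radiodetection; 25 uM duplicate primary, concentration series secondary.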

[8] = molecular target: human Dopamine Transporter (DAT), SLC6A3 (gene 6531) (UniProt Q01959); assay: NVS_TR_hDAT: NovaScreen (NVS) Transporter Assay for human Dopamine Transporter (DAT) (AID 2283374);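 further: activity means loss of bound radioligand signal relative to DMSO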
Chain of human Dopamine Transporter (DAT), SLC6A3 (gene 6531) (Q01959 whole entry, looked up): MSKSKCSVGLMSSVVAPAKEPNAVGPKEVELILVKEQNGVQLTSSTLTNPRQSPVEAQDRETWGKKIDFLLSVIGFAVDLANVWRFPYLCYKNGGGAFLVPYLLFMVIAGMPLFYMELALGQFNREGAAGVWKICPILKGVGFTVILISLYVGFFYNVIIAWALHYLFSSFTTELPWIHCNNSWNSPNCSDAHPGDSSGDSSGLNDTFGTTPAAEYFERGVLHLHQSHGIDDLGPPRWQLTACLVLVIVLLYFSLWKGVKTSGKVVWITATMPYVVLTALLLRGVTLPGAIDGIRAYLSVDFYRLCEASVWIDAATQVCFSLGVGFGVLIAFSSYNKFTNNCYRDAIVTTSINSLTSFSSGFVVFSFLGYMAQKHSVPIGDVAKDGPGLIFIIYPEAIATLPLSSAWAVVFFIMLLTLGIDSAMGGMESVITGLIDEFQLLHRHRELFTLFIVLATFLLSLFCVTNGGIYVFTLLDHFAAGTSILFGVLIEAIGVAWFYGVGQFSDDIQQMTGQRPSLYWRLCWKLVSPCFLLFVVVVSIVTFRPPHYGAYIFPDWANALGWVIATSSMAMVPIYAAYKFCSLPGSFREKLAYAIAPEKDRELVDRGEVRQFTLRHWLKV
Outline: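 Extracted human SLC6A3 protein incubated 1 h with radioligand and test chemical; bound fraction separated on filters and counted. Single 25 uM duplicate screen preceded concentration-response follow-up; positive and negative controls on every plate.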

[9] = molecular target: human Peroxisome Proliferator-activated Receptor alpha (PPARa), PPARA (gene 5465) (UniProt Q07869); assay: NVS_NR_hPPARa: NovaScreen (NVS) Nuclear Receptor Binding Assay for human Peroxisome Proliferator-activated Receptor alpha (PPARa) (AID 2283359);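 further: activity means loss of TR-FRET signal versus DMSO baseline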
Chain of human Peroxisome Proliferator-activated Receptor alpha (PPARa), PPARA (gene 5465) (Q07869 whole entry, looked up): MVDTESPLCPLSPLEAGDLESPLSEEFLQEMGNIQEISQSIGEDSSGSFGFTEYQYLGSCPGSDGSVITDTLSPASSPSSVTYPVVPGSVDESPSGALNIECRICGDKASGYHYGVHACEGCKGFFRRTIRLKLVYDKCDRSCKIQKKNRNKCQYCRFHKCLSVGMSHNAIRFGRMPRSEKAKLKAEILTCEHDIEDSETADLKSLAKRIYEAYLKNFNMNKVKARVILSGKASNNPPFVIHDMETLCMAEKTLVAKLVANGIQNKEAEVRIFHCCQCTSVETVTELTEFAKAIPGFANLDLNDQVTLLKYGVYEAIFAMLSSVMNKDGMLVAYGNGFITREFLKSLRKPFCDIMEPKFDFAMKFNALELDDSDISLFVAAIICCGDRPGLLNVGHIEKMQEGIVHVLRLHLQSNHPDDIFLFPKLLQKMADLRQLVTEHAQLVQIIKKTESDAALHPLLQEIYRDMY
Outline: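 One-hour incubation, cell-free extracted protein, TR-FRET binding readout; signal loss vs DMSO scored. Screen: 25 uM duplicates, confirmatory dose series for actives.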

[10] = molecular target: human Thyroid Receptor Alpha (TRa), THRA (gene 7067) (UniProt P10827); assay: NVS_NR_hTRa_Antagonist: NovaScreen (NVS) Nuclear Receptor Binding Assay for human Thyroid Receptor Alpha Antagonism (TRa) (AID 2283362);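 further: activity is loss of signal relative to DMSO baseline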
Chain of human Thyroid Receptor Alpha (TRa), THRA (gene 7067) (P10827 whole entry, looked up): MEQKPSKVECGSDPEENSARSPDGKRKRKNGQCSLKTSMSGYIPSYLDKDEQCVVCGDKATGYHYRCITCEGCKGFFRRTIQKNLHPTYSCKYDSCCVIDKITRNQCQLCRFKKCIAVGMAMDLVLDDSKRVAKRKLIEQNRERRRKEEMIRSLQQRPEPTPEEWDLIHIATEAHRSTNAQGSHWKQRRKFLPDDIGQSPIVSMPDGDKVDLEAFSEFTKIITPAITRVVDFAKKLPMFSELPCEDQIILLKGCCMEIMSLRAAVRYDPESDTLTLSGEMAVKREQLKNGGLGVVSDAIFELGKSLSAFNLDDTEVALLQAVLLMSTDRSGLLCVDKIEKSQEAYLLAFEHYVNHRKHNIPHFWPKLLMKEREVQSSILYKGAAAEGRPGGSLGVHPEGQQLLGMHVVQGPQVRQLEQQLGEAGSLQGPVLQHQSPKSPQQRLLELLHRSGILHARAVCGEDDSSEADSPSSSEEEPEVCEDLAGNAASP
Outline: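 Cell-free AlphaLISA chemiluminescent binding read 1 h after dosing, antagonist mode; signal loss versus DMSO baseline. Primary screen in duplicate at 25 uM, then concentration series for actives.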

[11] = molecular target: rat Androgen Receptor (AR), Ar (gene 24208) (UniProt P15207); assay: NVS_NR_rAR: NovaScreen (NVS) Nuclear Receptor Binding Assay for rat Androgen Receptor (AR) (AID 2283366)
Chain of rat Androgen Receptor (AR), Ar (gene 24208) (P15207 whole entry, looked up): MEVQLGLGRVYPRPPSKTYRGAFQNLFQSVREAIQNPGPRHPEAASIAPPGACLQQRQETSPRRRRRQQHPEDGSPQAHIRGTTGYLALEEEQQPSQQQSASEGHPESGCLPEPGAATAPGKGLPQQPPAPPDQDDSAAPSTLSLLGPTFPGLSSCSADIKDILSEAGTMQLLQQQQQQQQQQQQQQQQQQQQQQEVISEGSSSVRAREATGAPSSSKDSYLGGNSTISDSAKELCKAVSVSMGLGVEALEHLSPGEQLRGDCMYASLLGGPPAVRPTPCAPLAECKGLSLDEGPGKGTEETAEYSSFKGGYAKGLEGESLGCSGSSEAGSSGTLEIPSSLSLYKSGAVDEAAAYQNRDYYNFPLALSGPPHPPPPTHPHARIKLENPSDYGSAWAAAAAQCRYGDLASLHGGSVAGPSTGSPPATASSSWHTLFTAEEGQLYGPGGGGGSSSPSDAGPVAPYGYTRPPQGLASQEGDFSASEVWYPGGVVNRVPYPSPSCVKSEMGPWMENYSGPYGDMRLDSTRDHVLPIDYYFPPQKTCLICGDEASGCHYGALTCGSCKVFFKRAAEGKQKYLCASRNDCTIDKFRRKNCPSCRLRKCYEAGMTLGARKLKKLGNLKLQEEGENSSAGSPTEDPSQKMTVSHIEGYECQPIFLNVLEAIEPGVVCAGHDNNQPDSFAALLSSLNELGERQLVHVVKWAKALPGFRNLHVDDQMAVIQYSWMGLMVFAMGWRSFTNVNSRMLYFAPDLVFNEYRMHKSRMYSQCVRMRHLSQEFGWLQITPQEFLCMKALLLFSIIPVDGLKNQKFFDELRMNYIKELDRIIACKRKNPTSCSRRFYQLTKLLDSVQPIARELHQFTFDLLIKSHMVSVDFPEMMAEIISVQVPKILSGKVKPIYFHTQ
Outline: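 Actives from a duplicate single-concentration (25 uM) primary run went on to concentration series. Displacement of radioligand was counted by filtration and scintillation, 18 h post-dose, using prostate extracts from testosterone-pretreated rats, with DMSO as baseline.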

[12] = molecular target: Agonist Androgen Response Element (ARE), AR (gene 367) (UniProt P10275); assay: OT_AR_ARELUC_AG_1440: Odyssey Thera (OT) 24-hour CHO-K1 Luciferase Assay for Agonist Androgen Response Element (ARE) (AID 2283379)
Outline: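 Luminescence increase above DMSO, read after a 24 h compound treatment of CHO-K1 cells expressing an androgen response element luciferase reporter, gives the single primary endpoint; concentration-response fitting used the positive direction.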

[13] = test system: guinea pig Dopamine Transporter (DAT), gene 100714898; assay: NVS_TR_gDAT: NovaScreen (NVS) Transporter Assay for guinea pig Dopamine Transporter (DAT) (AID 2283369);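 further: active compounds lower bound radioligand signal relative to DMSO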
Outline: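 Guinea pig striatal membranes, cell-free radioligand binding with filter-based scintillation counting, read 2 h after dosing. Loss of signal versus DMSO baseline; single-concentration primary (25 uM) then concentration-response up to 50 uM.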

With `CCCCN(CCCC)SN(C)C(=O)Oc1cccc2c1OC(C)(C)C2` the outcome [1] was “inactive”, the AC50 [2] was 4.72 µM (active) and the outcome [3] was “inactive”. The outcome [4] was “inactive”, the outcome [5] was “inactive” and the outcome [6] was “inactive”.
With `C=CC(=O)OCC(CC)(COC(=O)C=C)COC(=O)C=C` the AC50 [7] was 14 µM (active).
For `O=NN1CCCC1`, the outcome [3] was “inactive”, the AC50 [5] was 50 µM (active) and the outcome [6] was “inactive”.
`CC(C)(C)c1ccccc1OP(=O)(Oc1ccccc1)Oc1ccccc1` was tested, and the outcome [1] was “inactive” and the AC50 [8] was 9.69 µM (active).
For `CCCCN(CCCC)N=O`, the outcome [9] was “inactive”, the AC50 [2] was 25 µM (active) and the outcome [5] was “inactive”. The outcome [6] was “inactive”.
`CCCCCCCc1ccc(O)cc1` was tested, and the outcome [10] was “inactive”, the AC50 [7] was 33.3 µM (active) and the outcome [7] was “inactive”. The outcome [11] was “inactive”, the outcome [3] was “inactive” and the AC50 [8] was 6.26 µM (active). For the same compound, the AC50 [4] was 4.96 µM (active) and 14.5 µM (active), the outcome [4] was “inactive” and the outcome [12] was “inactive”. For the same compound, the AC50 [5] was 12.7 µM (active) and 12.5 µM (active) and 12.6 µM (active), the outcome [5] was “inactive” and the outcome [6] was “inactive”.
In the case of `CO/N=C(/C(=O)OC)c1ccccc1COc1ccccc1C`, the outcome [10] is reported as “inactive”, the outcome [4] is reported as “inactive” and the outcome [12] is reported as “inactive”. The AC50 [6] was 15.7 µM (active).
In the case of `CC(C)(C)OOC(C)(C)C`, the outcome [3] is reported as “inactive”, the outcome [5] is reported as “inactive” and the outcome [6] is reported as “inactive”.
In the case of `c1ccc(OP(Oc2ccccc2)Oc2ccccc2)cc1`, the outcome [3] is reported as “inactive”, the outcome [8] is reported as “inactive” and the outcome [4] is reported as “inactive”. The outcome [5] was “inactive” and the outcome [6] was “inactive”.
In the case of `CN(C)C(=O)Cl`, the outcome [9] is reported as “inactive” and the outcome [6] is reported as “inactive”.
With `c1ccc2c(c1)sc1ccccc12` the AC50 [7] was 0.179 µM (active), the outcome [7] was “inactive” and the outcome [6] was “inactive”.
`CSC(C)(C)C=NO` was tested, and the outcome [1] was “inactive”, the outcome [7] was “inactive” and the outcome [13] was “inactive”. For the same compound, the outcome [3] was “inactive”, the outcome [8] was “inactive” and the outcome [6] was “inactive”.
For `CCCCC(CC)COC(=O)c1c(Br)c(Br)c(Br)c(Br)c1C(=O)OCC(CC)CCCC` (configuration not stated), the AC50 [7] was 6.58 µM (active) and 6.59 µM (active), the outcome [5] was “inactive” and the outcome [6] was “inactive”.
For `O=C(CBr)OCc1ccccc1`, the outcome [9] was “inactive”, the outcome [5] was “inactive” and the outcome [6] was “inactive”.
